Experimental data from PubChem BioAssay AID1159580 (chemical genetic matrix, 2015).
Screen size: about 5,500 compounds; about 2,000 (36%) were called active. Inconclusive results (about 18%) are left out. Cut-off read from the data, not from the text of the source: active = normalized growth mostly below about 0.91 (no sharp cut-off); inconclusive = no clear call, values can overlap the other calls; inactive = mostly above about 0.92. The list shows a part of the results.

Experiment: chemical genetic growth profiling, strain panel (AID 1159580);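 note: tested at 20 µM; growth read once vehicle control cultures reached saturation at 30 °C; 1 = growth at the plate median or of vehicle wells; lower values mean less growth of the strain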
Settings: S. cerevisiae deletion strains, growth OD

Measured: normalized growth

CC(C)=CCC/C(C)=C/CC/C(C)=C/CC/C(C)=C/CO
inactive: locus YHR030C, strain SLT2, hits give low values 1.06 | locus YHR079C, strain IRE1, hits give low values 1.05 | locus YJL095W, strain BCK1, hits give low values 1.04 | locus YJR066W, strain TOR1, hits give low values 0.944 | locus YLR113W, strain HOG1, hits give low values 0.975 | locus YNL183C, strain NPR1, hits give low values 0.932 | locus YOR231W, strain MKK1, hits give low values 0.998 | locus YPL256C, strain CLN2, hits give low values 1.08
